Screening data deposited in PubChem BioAssay by several laboratories.
Rows were chosen to be rich in hits. Some 2.2% of all compounds tested hit in one or more screens of this group.
Platelet DG rel: inhibitors of platelet dense granule secretion, primary screen, cell-based, MLPCN, human platelets; human platelet-rich plasma, SFLLRN dense granule ATP release, luminescence; actives 0.22% (n = 300,000); inhibition, %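 (compounds screened at 7.5 µM in platelet-rich plasma)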;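 active means mean replicate score, as percent of positive control, at or above 50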
CHT block: inhibitors of human choline transporter CHT; CHT-expressing cells, membrane potential dye, choline response; active compounds read low; actives 0.86% (n = 310,000); High affinity choline transporter 1 (Homo sapiens), Q9GZV3; AID 488975, 2010; B-score at 10 µM;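 active means B-score over 3 SD under the library average, and starting fluorescence ratio not unusually high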;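 further: choline stimulus applied at its EC90 after an EC20 pre-addition; B-score computed on integrated fluorescence ratio after choline addition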
AI-2 QS mod: Vibrio harveyi AI-2 quorum sensing modulators, primary screen, JMH597 strain, luminescence/OD600 ratio. activity change, % at 7.5 µM. actives 0.4% (n = 300,000). Vibrio harveyi JMH597 AI-2 luminescence/OD600 ratio, 9 h; active compounds read low; strain lacks LuxN and CqsS sensors; 0 = neutral-control median; in the data active means activity change below about -75%, passing the limit was not always enough;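 further: luminescence divided by OD600 gain over 9 h not by final OD600 alone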
HIF activator: HIF pathway transcriptional activators, primary screen, cell-based, U2OS HRE-luciferase, luminescence | activation, % at 7.5 µM (by protocol) | U2OS HRE-luciferase reporter; normalized: DMSO 0%, desferrioxamine 100% | AID 1910, 2009 | actives 0.32% (n = 300,000);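 active means mean activation of at least 10% of the iron chelator positive control signal, with at least half of replicates also reaching 10%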
CHT PAM: CHT positive allosteric modulators, primary screen, cell-based, membrane potential dye, choline EC20; High affinity choline transporter 1 (Homo sapiens), Q9GZV3; CHT-expressing cells; active compounds read high; LV-AA mutant CHT in HEK293 cells; B-score at 10 µM; actives 0.49% (n = 310,000); AID 488977, 2010;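 active means initial fluorescence not abnormally high and integrated response B-score, plate-corrected, over 3 SD above library mean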
VLA-4 inh: inhibition in human VLA-4 binding assay, primary screen, VLA-4 allosteric modulator project, MLPCN library, flow cytometry, VLA-4 expressing cells; ligand binding flow cytometry; inhibition, % (about 7 µM as worked out from the volumes in the protocol); actives 0.2% (n = 330,000); in the data active means inhibition above about 50%
Target sequence (P13612 whole entry, looked up): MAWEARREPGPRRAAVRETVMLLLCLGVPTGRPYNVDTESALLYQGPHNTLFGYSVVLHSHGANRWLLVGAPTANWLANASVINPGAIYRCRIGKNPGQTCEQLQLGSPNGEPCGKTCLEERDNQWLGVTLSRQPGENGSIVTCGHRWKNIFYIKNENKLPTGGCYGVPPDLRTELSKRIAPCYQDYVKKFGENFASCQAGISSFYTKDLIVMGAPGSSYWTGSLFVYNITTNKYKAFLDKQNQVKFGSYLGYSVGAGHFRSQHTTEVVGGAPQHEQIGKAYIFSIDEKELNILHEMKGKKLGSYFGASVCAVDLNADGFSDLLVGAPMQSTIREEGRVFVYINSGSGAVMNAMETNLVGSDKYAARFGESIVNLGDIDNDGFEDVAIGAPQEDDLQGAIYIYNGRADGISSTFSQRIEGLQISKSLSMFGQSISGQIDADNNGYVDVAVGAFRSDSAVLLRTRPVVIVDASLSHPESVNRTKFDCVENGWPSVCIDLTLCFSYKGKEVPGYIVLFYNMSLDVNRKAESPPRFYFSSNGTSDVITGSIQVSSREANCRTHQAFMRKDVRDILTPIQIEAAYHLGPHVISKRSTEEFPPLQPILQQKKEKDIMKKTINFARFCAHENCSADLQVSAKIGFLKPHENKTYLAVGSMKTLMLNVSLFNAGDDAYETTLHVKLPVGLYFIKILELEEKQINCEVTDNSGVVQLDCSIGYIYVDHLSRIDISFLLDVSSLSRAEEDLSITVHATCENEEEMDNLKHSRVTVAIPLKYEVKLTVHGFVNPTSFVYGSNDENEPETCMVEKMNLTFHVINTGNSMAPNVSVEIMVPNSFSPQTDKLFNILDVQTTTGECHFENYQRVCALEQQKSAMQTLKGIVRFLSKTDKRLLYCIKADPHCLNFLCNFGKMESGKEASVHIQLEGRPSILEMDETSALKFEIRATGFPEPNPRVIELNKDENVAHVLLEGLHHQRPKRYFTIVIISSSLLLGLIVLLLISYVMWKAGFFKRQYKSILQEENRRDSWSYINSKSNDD
CHT activ conf: CHT activators, confirmation, cell-based, membrane potential dye, duplicate | CHT-expressing cells, membrane potential dye fluorescence (FDSS); % of choline EC20–EC90 response window; HEK293 expressing CHT LV-AA mutant; choline added at its EC20 | AID 504833, 2011 | actives 91% (n = 2,500) | activation, % at 10 µM | shares compounds with CHT PAM;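 active means primary screen active, with duplicate mean activation above negative control mean plus 3 SD, cut at about 11% in these data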
HEK293 MP dye: membrane potential response in parental HEK293 cells, counter-screen for CHT activator project, cell-based, membrane potential dye | actives 62% (n = 2,500) | membrane potential dye fluorescence (FDSS); measured after EC20 choline addition | AID 623908, 2012 | shares compounds with CHT PAM | ratio readout change at 10 µM, hits read low;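 active means duplicate-averaged ratio beyond 3 SD from buffer wells, up or down, though filed actives are nearly all decreases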
A number is an active result; 0 = inactive; - = not tested or not shown.

SMILES	Platelet DG rel	CHT block	AI-2 QS mod	HIF activator	CHT PAM	VLA-4 inh	CHT activ conf	HEK293 MP dye
Cc1cc(C[n+]2ncsc2N)c2ncccc2c1	0	0	0	0	0	0	73	-23
C/C(=N\Nc1ccccn1)c1ccc(OC(F)F)cc1	0	0	0	0	0	0	-	-
CC(=O)c1ccc(NC(=O)CCCCCn2nnc3ccccc3c2=O)cc1	0	0	0	0	0	0	-	-
CCOCCCn1c(=NC(C)=O)c(C#N)cc2c(=O)n3cccc(C)c3nc21	0	0	0	0	0	0	43.4	-62.2
COc1cc2c(cc1OC)C(c1ccsc1)CC(=O)N2 (stereo not drawn)	0	0	0	0	0	0	-	-
O=C(Cn1nnc2ccccc2c1=O)NCCc1ccccc1	0	0	0	0	0	0	-	-
CCCCn1c(SCC(=O)c2ccc(O)cc2O)nc2cc(S(N)(=O)=O)ccc21	0	0	0	0	0	0	-	-
Cc1cccc(C(=O)OCC(=O)NCCCc2ccccc2)c1O	0	0	0	0	0	0	-	-
CN(Cc1ccc(F)cc1)C(=O)CNC(=O)C1CCCCC1	0	0	0	0	0	0	-	-
CSc1ccc(CN(C)C(=O)C(c2ccccc2)c2ccccc2)cc1	0	0	0	0	7.08	0	34.3	0
Cc1ccc2nc(N3CC(C)OC(C)C3)nc(-c3ccccc3)c2c1 (stereo not drawn)	0	0	0	0	0	0	-	-
CCOC(=O)N1CCN(Cc2nc3c(c(=O)n(C)c(=O)n3C)n2Cc2cccc(C)c2)CC1	0	0	0	0	0	0	-	-
Cc1cc(NCCCn2ccnc2)n2ncc(-c3ccccc3)c2n1	-	0	-	-	0	0	-	-
Cc1ccc(CNC(=O)NCc2ccccc2)cc1	0	0	0	0	0	0	-	-
COc1ccc2sc(C)[n+](C)c2c1	0	0	0	0	11	0	39	-30
COc1ccc2c(c1)c1ncn(CCCN3CCOCC3)c(=O)c1n2C	0	0	0	0	0	0	44	-39
Cn1c(SCc2ccc(F)cc2Cl)nc2ccccc2c1=O	-	-	-	-	-	0	-	-
CCCCn1c(=N)n(CCOc2ccc(C)cc2)c2ccccc21	0	0	0	0	9.7	0	25	0
CC(=O)Oc1ccc(C(=O)Nc2cccc3c2CCCC3)cc1	0	0	0	0	0	0	-	-
COc1ccc(C[C@H]2CN3C(=NC[C@@H]3C)N2CCNC(=O)CCC2CCCCC2)cc1	0	0	0	0	0	0	0	0
Clc1cnc(N/N=C/c2ccncc2)c(Cl)c1	0	0	0	0	0	0	36.6	-44.1
CCCCN(C)C(=O)Cc1c(OC)ccc2cc(Br)ccc12	0	0	0	0	6.7	-	0	0
COc1ccc(S(=O)(=O)NCc2ccco2)cc1NC(=O)c1ccccc1	0	0	0	0	0	0	-	-
Cc1cccc2cc(CN(CCN(C)C)C(=S)Nc3ccccc3)c(=O)[nH]c12	0	0	0	0	0	0	-	-
COCCn1nnnc1C(c1ccccn1)N1CCN(c2cc(Cl)ccc2C)CC1 (stereo not drawn)	0	0	0	0	7.9	0	15	0
SMILES	Platelet DG rel	CHT block	AI-2 QS mod	HIF activator	CHT PAM	VLA-4 inh	CHT activ conf	HEK293 MP dye
CCn1cc(C(=O)OCC(=O)N(C)C2CCS(=O)(=O)C2)c(=O)c2ccc(C)nc21 (stereo not drawn)	0	0	0	0	8.64	0	54.2	-62.2
COc1ccc(C(=O)CNC2=NCCC2)cc1	0	0	0	0	8.2	0	57	-47
CCOC(=O)C(C)On1c(-c2ccccc2)nc2ccc([N+](=O)[O-])cc21 (stereo not drawn)	0	0	0	0	0	0	16	-20
CCCCCn1c(CN2CCCCC2CC)nc2c1c(=O)n(C)c(=O)n2C (stereo not drawn)	0	0	0	0	0	0	-	-
O=[N+]([O-])c1ccc(Cl)c(C[n+]2cccc3ccccc32)c1	0	0	0	0	0	0	54	-46
COc1ccc(-c2cn(-c3ccc(Cl)cc3)c3[n+]2CCCCC3)cc1	0	0	0	0	6.96	0	51.0	-21.3
Nc1cccc2nc3ccccc3cc12	0	0	0	0	13.3	0	26.7	-55.3
O=C(CCc1ccccc1)N1CCN(c2ccccn2)CC1	0	0	0	0	0	0	-	-
CCNC(=O)/C(C#N)=C/c1c(N2CCN(C)CC2)nc2c(C)cccn2c1=O	0	0	0	0	6.3	0	49	-53
Cc1cc(N2CCN(C)CC2)n2cc(-c3ccc(F)cc3)nc2n1	0	0	0	0	6.9	0	39	-64
C[n+]1cccc2c(Br)ccc([O-])c21	0	0	0	0	6.42	0	58.0	-47.6
CN(C(=O)CCc1ccccc1)c1nnc(-c2ccncc2)s1	0	0	0	0	7.41	0	28.1	-30.1
CCOC(=O)N1CCN(c2ncnc3scc(-c4ccccc4)c23)CC1	0	0	0	0	9.68	0	14.8	0
O=C(NCc1ccco1)c1ccc(N2CCCC2=O)cc1	0	0	0	0	0	0	-	-
CCN1CCN(c2cc(C)c3cc(NC(=O)c4ccncc4)ccc3n2)CC1	0	0	0	0	0	0	43	-26
COc1ccccc1S(=O)(=O)Cc1ccc(C(=O)N2CCN(c3ccc(C)cc3)C(C)C2)o1 (stereo not drawn)	0	0	0	0	0	0	-	-
Cc1ccc2c(c1)c(-c1ccccc1)nc1nncn12	0	0	0	0	0	0	38	-32
CC1(C)Cc2c(C#N)c(OCC(=O)c3ccc(Cl)cc3)nc(-c3ccco3)c2CO1	0	0	0	0	13	0	0	0
O=c1c(Cc2ccccc2)c(O)ccn1Cc1ccc2c(c1)OCO2	0	0	0	0	0	0	-	-
